# Bioassay records (PubChem)
# This is a sample that favours compounds with a hit; in the whole collection about 1.8% have one here.
# BaF3 tox = parental Ba/F3 cell viability inhibition, counter-screen for JAK2V617F inhibitor project, murine pro-B, CellTiter-Glo luminescence. CellTiter-Glo ATP luminescence. inhibition, % at 5.6 µM. actives 1.1% (n = 220,000);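 active = inhibition above a per-campaign cutoff, the mean inhibition of all tested compounds plus 3 SD, cut at about 27% in these data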;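 note: 0% = DMSO wells and 100% = JAK Inhibitor I control wells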
# APP 5UTR inh = inhibitors of APP translation via 5'UTR reporter, primary screen, APP 5'UTR luciferase, SH-SY5Y cells; SH-SY5Y APP 5'UTR-luciferase reporter, luminescence; actives 0.82% (n = 190,000); inhibition, % at 2 µM;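 active = inhibition above a set limit, derived from the sample mean plus 3 SD, cut at about 45% in these data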
# Ba/F3 V617F tox = reduced viability of JAK2V617F-dependent Ba/F3 cells, primary screen, JAK2V617F inhibitor project, cell-based, Ba/F3 EpoR-JAK2V617F, luminescence; ATP luminescence; AID 1446, 2008; actives 1.1% (n = 220,000); inhibition, % at 5.6 µM;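 active = inhibition above the campaign mean plus 3 SD over all tested compounds, cut at about 24% in these data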;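 note: cytokine-independent growth of Ba/F3 cells driven by EpoR plus mutant JAK2; 0% = DMSO-treated cells and 100% = JAK inhibitor I control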
# KLF5 inh = KLF5 expression inhibitors, primary screen, DLD-1 cells, luminescence; inhibition, % at 5 µM; AID 1700, 2009; actives 0.23% (n = 290,000); DLD-1 KLF5 promoter-luciferase reporter;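 active = inhibition above a per-plate limit of that plate's mean compound inhibition plus 3 SD, cut at about 60% in these data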;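 note: 0% = DMSO wells and 100% = LY294002 at 200 µM; higher means less KLF5 promoter-driven luciferase light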
# IEC-6 cytotox = cytotoxicity in IEC-6 intestinal epithelial cells, primary screen, cytotoxicity control for KLF5 inhibitor project, cell-based, luminescence; inhibition, % at 5 µM; IEC-6 cytotoxicity, luminescence viability; actives 0.78% (n = 290,000); in the data active = inhibition above about 22%;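 note: 0% = plate median of test compound wells and 100% = cytotoxic reference compound wells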
# * marks the source's active call; other numbers are inactive results; · = no result shown.
SMILES,BaF3 tox,APP 5UTR inh,Ba/F3 V617F tox,KLF5 inh,IEC-6 cytotox
COCc1cc(CN2CCCC2)c(O)c2ncccc12,59*,20,72*,2,-2
N#CC(C#N)=C1C=CC=CN1/C(=C\c1ccco1)C(=O)c1ccc(Br)cc1,2,93*,-3,-6,4
Cc1ccccc1CN(c1ccc(C(=O)N/N=C/c2ccc(OCC(N)=O)cc2)cc1)S(C)(=O)=O,0,-4,-1,-30,-1
O=C(c1cc(COc2cccc(C(F)(F)F)c2)on1)N1CCC(Oc2cccnc2)CC1,·,·,·,-33,8
Cc1nc(N)c(CC(Br)CBr)c(Cl)n1 (stereo not drawn),-1,·,-3,-32,-6
COc1cc(C)c(Cl)c(C)c1S(=O)(=O)NCc1cccnc1,4,46*,-1,11,-9
O=C(CC1OC(=O)c2ccccc21)Nc1cccc(S(=O)(=O)N2CCCCCC2)c1 (stereo not drawn),·,·,·,-12,4
CS(=O)(=O)CCC(C(=O)O)N1C(=O)c2ccc(Oc3ccc(Cl)cc3)cc2C1=O (stereo not drawn),·,·,·,-6,0
COc1cccc2sc(Nc3nc(-c4ccncc4)cs3)nc12,83*,94*,85*,54,54*
CC1=NN(c2nc(-c3ccc(C)cc3)cs2)C(=O)C1N=Nc1ccccc1O (stereo not drawn),8,52*,-2,-14,0
OCc1ccc(O)c2ncccc12,32*,36,67*,-7,-6
CC1(C)C2CCC1(C)C(OC(=O)c1ccccc1C(=O)O)C2 (stereo not drawn),1,·,-4,-6,-2
O=c1cc(Nc2ccc3c(c2)OCCO3)[nH]c(=O)n1C1CCCCC1,3,83*,12,-12,2
S=c1nc[nH]c2c1ncn2C1CCCO1 (stereo not drawn),44*,·,63*,8,78*
COc1cccc2sc(Nc3nnc(-c4ccccc4Cl)o3)nc12,85*,85*,82*,-19,3
c1ccc(CCCNCC2COc3ccccc3O2)cc1 (stereo not drawn),0,73*,1,-44,2
Cn1cccc/c1=N\c1cccc[n+]1C,63*,·,73*,-13,1
COc1ccc(CNC(=O)C/C(C)=N/NC(=O)c2ccc(OC)cc2OC)cc1,·,·,·,15,4
Cc1cc(C)c(/C=N/NC(=O)c2nnn(-c3nonc3N)c2CN2CCC(C)CC2)c(C)c1,·,·,·,-6,-5
N#CCc1ccc(NC(=O)/C=C/c2ccc([N+](=O)[O-])o2)cc1,83*,56*,94*,-16,6
Cn1ncc(Cl)c1C(=O)N/N=C/c1cc2c(cc1[N+](=O)[O-])OCO2,3,5,-3,-2,-6
O=C1NC(=S)S/C1=C/c1ccc(N2CCOCC2)o1,7,13,-1,-55,-12
O=C(c1ccccc1)c1cc(Cl)ccc1N1C(=O)C=CC1=O,11,80*,6,-24,-2
Cc1c(/C=N/Nc2nc3ccccc3[nH]2)c2ccccc2n1C,-1,·,-1,-60,18
CCSc1ccc2cc(OC)ccc2[n+]1CC,88*,36,82*,-9,-6
SMILES,BaF3 tox,APP 5UTR inh,Ba/F3 V617F tox,KLF5 inh,IEC-6 cytotox
CCC(C)OC(=O)C[N+](C)(C)CCOC1CC2CCC1(C)C2(C)C (stereo not drawn),74*,-2,82*,6,1
CCCCNC(=S)N/N=C/c1ccc(C#N)cc1,6,11,1,-50,4
Nc1ccc2oc(-c3cc(Br)ccc3Cl)nc2c1,38*,46*,33*,-18,6
Cc1ccc(-c2cc(=O)c3ccccc3[nH]2)cc1,8,-14,2,-13,11
O=c1[nH]c(CN2CCN(c3ccc(O)cc3)CC2)nc2scc(-c3ccc(Cl)cc3)c12,9,62*,4,-8,20
COc1cccc(Cn2c(NCc3ccco3)nc3c2c(=O)n(C)c(=O)n3C)c1,86*,-10,59*,8,10
CC(=O)NC1=C(N(C)C2CCS(=O)(=O)C2)C(=O)c2ccccc2C1=O (stereo not drawn),10,2,1,-43,0
O=C(CSc1nnc(-c2ccccc2F)n1CCc1ccccc1)Nc1ccc2[nH]c(=O)[nH]c2c1,7,8,4,6,-2
Cc1cc(O)c(C(C)C)cc1NC(=O)c1ccccc1Cl,4,45*,0,-17,8
Cc1ccc(C2/C(=C(/O)c3cnn(-c4ccccc4)c3C)C(=O)C(=O)N2CCCN2CCOCC2)o1 (stereo not drawn),-3,·,0,-17,-2
C(=N\Nc1nc(Nc2ccccc2)nc(Nc2ccccc2)n1)/c1ccncc1,5,14,0,-9,3
COc1ccccc1Cn1c(SCC(N)=O)nc2c(oc3ccccc32)c1=O,9,1,0,-3,-2
O=C(c1ccncc1)N(Cc1cc2ccccc2[nH]c1=O)C1CCCCC1,29*,12,40*,22,8
COc1ccccc1CNS(=O)(=O)c1c(C)[nH]c(=O)[nH]c1=O,1,-1,-3,-7,-8
Cc1cc(C(=O)CSc2nc3ccccc3c(=O)[nH]2)c(C)n1CC1CCCO1 (stereo not drawn),40*,-103,35*,-111,4
CC(OC(=O)c1ccccc1Nc1ccc(SC(F)F)cc1)C(N)=O (stereo not drawn),12,8,5,7,28*
Cn1c(=NC(=O)CCl)sc2ccccc21,2,25,13,-5,0
Cc1nc(C)c(C(=O)NCc2ccc(Cl)cc2)o1,5,-2,-2,-18,-2
CCC(=NCCc1c(C)[nH]c2ccc(OC(F)(F)F)cc12)C1=C(O)CC(c2ccccc2)CC1=O (stereo not drawn),4,78*,-1,-25,-12
COC(=O)/C=c1\[nH]c2nnc(C)n2c1=O,-1,·,-2,-7,1
COc1ccc(OC)c(Nc2cc(C)nc3ccccc23)c1,0,-2,1,-10,5
COc1cc(C2Nc3cccc4cccc(c34)N2)ccc1O,·,·,·,-36,-6
O=[N+]([O-])c1ccc(C[n+]2cccc3ccc4cccnc4c32)cc1,76*,-26,60*,28,-2
CC(=O)Nc1cccc(NC(=S)Nc2cccc(Cl)c2C)c1,90*,-4,-2,-18,3
